Read-out in experiment [1]: Human Leukocyte Antigen - DR isotype (HLADR), HLA-DRA (gene 3122)
Put plainly: BSK_CASM3C_HLADR: BioMAP Diversity Plus: CASM3C Assay for Human Leukocyte Antigen - DR isotype (HLADR) Biomarker Activity (AID 2283043).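 Note: cell-surface HLA-DR protein level quantified by ELISA.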 The settings on record: primary human coronary artery smooth muscle cells; actives raise or lower the signal.

Read-out in experiment [2]: Macrophage colony-stimulating factor (MCSF), CSF1 (gene 1435)
Put plainly: BSK_CASM3C_MCSF: BioMAP Diversity Plus: CASM3C Assay for Macrophage colony-stimulating factor (MCSF) Biomarker Activity (AID 2283044).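 Note: M-CSF protein amount quantified by ELISA after 24 h exposure.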 The settings on record: primary human coronary artery smooth muscle cells; actives raise or lower the signal.

Read-out in experiment [3]: Low-density lipoprotein receptor (LDLR), LDLR (gene 3949)
Description: BSK_CASM3C_LDLR: BioMAP Diversity Plus: CASM3C Assay for Low-density lipoprotein receptor (LDLR) Biomarker Activity (AID 2283045).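 Note: LDLR protein level on the cell surface quantified by ELISA.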 The settings on record: primary human coronary artery smooth muscle cells; actives raise or lower the signal.

Read-out in experiment [4]: Monocyte Chemoattractant Protein-1 (MCP1), CCL2 (gene 6347)
Put plainly: BSK_CASM3C_MCP1: BioMAP Diversity Plus: CASM3C Assay for Monocyte Chemoattractant Protein-1 (MCP1) Biomarker Activity (AID 2283046).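 Note: MCP-1 level quantified by ELISA 24 h after dosing.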 The settings on record: primary human coronary artery smooth muscle cells; actives raise or lower the signal.

Experiment [5] is described as follows: BSK_CASM3C_Proliferation: Cell Proliferation Assessment in the BioMAP Diversity Plus: CASM3C Assay (AID 2283047).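 Note: sulforhodamine B total protein stain as relative cell number at 560 nm; sub-confluent cells exposed 48 h before staining; fitted both ways against DMSO so gain or loss of cell number.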 The settings on record: primary human coronary artery smooth muscle cells.
Read-out in experiment [6]: Monokine induced gamma interferon (MIG), CXCL9 (gene 4283)
Description: BSK_CASM3C_MIG: BioMAP Diversity Plus: CASM3C Assay for Monokine induced gamma interferon (MIG) Biomarker Activity (AID 2283048).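 Note: MIG protein level measured by ELISA.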 The settings on record: primary human coronary artery smooth muscle cells; actives raise or lower the signal.

Read-out in experiment [7]: serum amyloid A (SAA), SAA1 (gene 6288)
Description: BSK_CASM3C_SAA: BioMAP Diversity Plus: CASM3C Assay for serum amyloid A (SAA) Biomarker Activity (AID 2283049). As to conditions: primary human coronary artery smooth muscle cells; actives raise or lower the signal.

Experiment [8] can be described thus: BSK_CASM3C_SRB: Viability Assessment in the BioMAP Diversity Plus: CASM3C Assay (AID 2283050).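 Note: cells exposed to compound for 24 h.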 As to conditions: primary human coronary artery smooth muscle cells.
Read-out in experiment [9]: Thrombomodulin, THBD (gene 7056)
Description: BSK_CASM3C_Thrombomodulin: BioMAP Diversity Plus: CASM3C Assay for Thrombomodulin Biomarker Activity (AID 2283051).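 Note: thrombomodulin protein level measured by ELISA 24 h after dosing.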 As to conditions: primary human coronary artery smooth muscle cells; actives raise or lower the signal.

Read-out in experiment [10]: Tissue Factor, F3 (gene 2152)
Put plainly: BSK_CASM3C_TissueFactor: BioMAP Diversity Plus: CASM3C Assay for Tissue Factor Biomarker Activity (AID 2283052).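 Note: cell surface tissue factor protein level read by ELISA.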 The settings on record: primary human coronary artery smooth muscle cells; actives raise or lower the signal.

Read-out in experiment [11]: Interferon-gamma inducible Protein 10 (IP10), CXCL10 (gene 3627)
Description: BSK_hDFCGF_IP10: BioMAP Diversity Plus: hDFCGF Assay for Interferon-gamma inducible Protein 10 (IP10) Biomarker Activity (AID 2283053). As to conditions: primary human foreskin fibroblasts; actives raise or lower the signal. In outline: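 IP-10 levels, quantified by ELISA, are taken from human foreskin fibroblast cultures 24 h after chemical treatment, with DMSO serving as negative control and baseline for bidirectional analysis.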

Read-out in experiment [12]: Urokinase-type plasminogen activator receptor (uPAR), PLAUR (gene 5329)
Put plainly: BSK_CASM3C_uPAR: BioMAP Diversity Plus: CASM3C Assay for Urokinase-type plasminogen activator receptor (uPAR) Biomarker Activity (AID 2283054).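 Note: cell-surface uPAR protein level quantified by ELISA.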 The settings on record: primary human coronary artery smooth muscle cells; actives raise or lower the signal.

Read-out in experiment [13]: Vascular cell adhesion molecule 1 (VCAM1), VCAM1 (gene 7412)
Description: BSK_CASM3C_VCAM1: BioMAP Diversity Plus: CASM3C Assay for Vascular cell adhesion molecule 1 (VCAM1) Biomarker Activity (AID 2283055).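 Note: VCAM-1 protein level quantified by ELISA on the cells.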 As to conditions: primary human coronary artery smooth muscle cells; actives raise or lower the signal.

Read-out in experiment [14]: Epidermal growth factor receptor (EGFR), EGFR (gene 1956)
Description: BSK_hDFCGF_EGFR: BioMAP Diversity Plus: hDFCGF Assay for Epidermal growth factor receptor (EGFR) Biomarker Activity (AID 2283057). The settings on record: primary human foreskin fibroblasts; actives raise or lower the signal. In a few lines: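 Measured by ELISA: EGFR levels on primary human foreskin fibroblasts 24 h after chemical treatment, analysed relative to DMSO with bidirectional fitting.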

Read-out in experiment [15]: Interleukin-8 (IL8), CXCL8 (gene 3576)
Put plainly: BSK_hDFCGF_IL8: BioMAP Diversity Plus: hDFCGF Assay for Interleukin-8 (IL8) Biomarker Activity (AID 2283058). The settings on record: primary human foreskin fibroblasts; actives raise or lower the signal. In outline:
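Primary human foreskin fibroblasts (hDFCGF system) dosed with chemical; IL-8 measured by ELISA 24 hours later. Bidirectional curve fitting relative to DMSO baseline; cytotoxicity tracked in parallel cultures by SRB total protein staining.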

Experiment [16] in a line: BSK_hDFCGF_Proliferation: Cell Proliferation Assessment in the BioMAP Diversity Plus: hDFCGF Assay (AID 2283059).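 Note: curves fitted for both rise and fall of signal versus DMSO baseline.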 The settings on record: primary human foreskin fibroblasts. In a few lines:
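Primary human foreskin fibroblasts, sub-confluent; […]; 10% TCA fix, 0.1% SRB stain, A560 total protein. Gain/loss fitted bidirectionally vs DMSO control.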

Read-out in experiment [17]: Macrophage colony-stimulating factor (MCSF), CSF1 (gene 1435)
Put plainly: BSK_hDFCGF_MCSF: BioMAP Diversity Plus: hDFCGF Assay for Macrophage colony-stimulating factor (MCSF) Biomarker Activity (AID 2283060). As to conditions: primary human foreskin fibroblasts; actives raise or lower the signal. In a few lines:
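Human foreskin fibroblast primary cultures; M-CSF measured by ELISA 24 hours after chemical dosing. Bidirectional fitting relative to DMSO, with overt cytotoxicity tracked by parallel SRB total-protein staining (0.1% SRB, 10% TCA fixation, 560 nm).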

Experiment [18] is described as follows: BSK_hDFCGF_SRB: Viability Assessment in the BioMAP Diversity Plus: hDFCGF Assay (AID 2283061).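 Note: cells exposed to compound for 24 h before the read.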 The settings on record: primary human foreskin fibroblasts. In outline: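 Human foreskin fibroblasts in 96-well plates were treated 24 h. Total protein was measured by 0.1% SRB staining after 10% TCA fixation, read at 560 nm. Data were fitted bidirectionally against DMSO.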

Read-out in experiment [19]: Collagen III, COL3A1 (gene 1281)
Description: BSK_hDFCGF_CollagenIII: BioMAP Diversity Plus: hDFCGF Assay for Collagen III Biomarker Activity (AID 2283056). As to conditions: primary human foreskin fibroblasts; actives raise or lower the signal. In a few lines: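 Human foreskin fibroblast primary cultures sampled 24 h after dosing; Collagen III quantified by ELISA. Signal fitted bidirectionally against DMSO baseline.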

Read-out in experiment [20]: TIMP metallopeptidase inhibitor 1 (TIMP1), TIMP1 (gene 7076)
Description: BSK_hDFCGF_TIMP1: BioMAP Diversity Plus: hDFCGF Assay for TIMP metallopeptidase inhibitor 1 (TIMP1) Biomarker Activity (AID 2283062). As to conditions: primary human foreskin fibroblasts; actives raise or lower the signal. In a few lines:
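Human foreskin fibroblast primary cultures dosed for 24 h; secreted/surface TIMP-1 quantified by ELISA. Bidirectional curve fitting against DMSO baseline; cytotoxicity tracked in parallel cultures by SRB total-protein staining.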

Calls of active or inactive are those of the source. Rule for the calls: active = hit-call score of the fitted dose curve at least 0.9, where 1 is the maximum; inactive = score below 0.9.

A word on the AC50: it is the concentration giving half of the maximal activity seen. For the compound `COc1cc2c(c(OC)c1OC)-c1ccc(OC)c(=O)cc1[C@@H](NC(C)=O)CC2`, the concentration at half-maximal activity (AC50) in experiment [1] is 430 nM (active); in [5], 148 nM (active); in [11], 4080 nM (active); in [13], 579 nM (active); in experiment [16], 1000 nM (active). Further, the result in experiment [2], in experiment [3], in experiment [4], in experiment [6], in [7] and in experiment [8] was inactive. Moreover, the result in experiment [9], in [10], in experiment [12], in experiment [14], in experiment [15] and in experiment [17] was inactive. Moreover, the result in [18] was inactive.

For `Cc1nc(-c2ccccn2)ncc1C(=O)Nn1cc(C)c2cc(F)ccc21`, the outcome in experiment [1], in [2], in experiment [3], in experiment [4], in [6] and in [7] was inactive. For the same compound, the outcome in experiment [8], in experiment [10], in experiment [11], in [12], in experiment [13] and in experiment [19] was inactive. Besides, the result in experiment [15], in [16], in experiment [17], in experiment [18] and in experiment [20] was inactive. Also, the AC50 in experiment [5] was 22600 nM (active); in [9] it was 20000 nM (active).

In the case of `OCCNCCO`, the result in [1], in experiment [2], in experiment [3], in [4], in experiment [5] and in experiment [6] was inactive. In addition, the result in experiment [7], in experiment [8], in [9], in experiment [10], in experiment [11] and in experiment [12] was inactive. Further, the outcome in experiment [13], in experiment [19], in experiment [14], in experiment [15], in [16] and in experiment [17] was inactive. Further, in experiment [18], the outcome was inactive.

As to `CCCCCCCCCC`, the result in [1], in [2], in [3], in experiment [4], in [5] and in experiment [6] was inactive. The outcome in [7], in experiment [8], in [9], in [10], in experiment [11] and in [12] was inactive. The outcome in experiment [13], in experiment [19], in experiment [15], in [16], in [17] and in experiment [18] was inactive. Further, in experiment [20], the result was inactive.

For `OC(CCl)CCl`, the result in [1], in experiment [2], in experiment [3], in [4], in [5] and in [6] was inactive. Further, the result in experiment [7], in [8], in [9], in [10], in experiment [11] and in experiment [12] was inactive. For the same compound, the outcome in experiment [13], in experiment [19], in [15], in experiment [16], in experiment [18] and in experiment [20] was inactive.

For the compound `COS(C)(=O)=O`, the outcome in [1], in experiment [2], in experiment [3], in experiment [4], in [5] and in experiment [6] was inactive. Further, the outcome in [7], in experiment [8], in experiment [9], in [10], in experiment [11] and in experiment [12] was inactive. For the same compound, the outcome in [13], in experiment [19], in experiment [14], in experiment [15], in experiment [16] and in [18] was inactive. Moreover, the outcome in [20] was inactive.

The values above are taken from PubChem BioAssay (EPA / NIEHS).
